Screening results from PubChem BioAssay.
The list is not random: actives were taken first. Their share in the collection is about 10%.
GLS inhibitor: glutaminase GLS (human) inhibition | O94925 | GLS enzymatic activity, qHTS titration | Potency, µM (titrated, usually from 45.5 µM), for inactives: at the top dose activity change, negative = inhibition, hits mostly inhibitors | 410,000 tested, 0.21% active; note: % is set by controls: 0 for no effect and ±100 for the full control effect
Target sequence (O94925 whole entry, looked up): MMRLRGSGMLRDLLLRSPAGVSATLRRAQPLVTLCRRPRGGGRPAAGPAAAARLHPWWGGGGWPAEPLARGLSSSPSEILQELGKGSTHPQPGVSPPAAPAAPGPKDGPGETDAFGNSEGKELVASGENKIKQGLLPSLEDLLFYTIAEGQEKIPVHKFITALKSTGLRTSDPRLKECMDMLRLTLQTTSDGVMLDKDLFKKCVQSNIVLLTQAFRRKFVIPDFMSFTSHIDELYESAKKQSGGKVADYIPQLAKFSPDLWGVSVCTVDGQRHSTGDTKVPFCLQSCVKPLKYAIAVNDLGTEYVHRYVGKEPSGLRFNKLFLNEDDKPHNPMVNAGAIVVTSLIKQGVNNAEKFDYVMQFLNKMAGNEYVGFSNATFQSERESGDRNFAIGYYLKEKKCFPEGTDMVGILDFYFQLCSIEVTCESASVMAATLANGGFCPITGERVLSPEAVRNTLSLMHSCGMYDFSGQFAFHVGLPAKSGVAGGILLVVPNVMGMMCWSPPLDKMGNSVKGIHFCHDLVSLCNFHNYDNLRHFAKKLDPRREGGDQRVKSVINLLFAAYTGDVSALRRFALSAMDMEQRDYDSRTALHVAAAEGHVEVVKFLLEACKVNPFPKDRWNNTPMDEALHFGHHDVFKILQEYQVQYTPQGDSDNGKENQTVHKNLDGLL
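Coupled fluorescence readout: glutamate oxidase/HRP/Amplex Red detect glutamate formed by hKGA from L-glutamine (1 mM solution added). Buffer 45 mM KH2PO4 pH 8.2, 0.02% Tween-20; reads at t0 and 30 min RT.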
JMJD2A Tudor inh: inhibitors of human JMJD2A Tudor domain; 390,000 tested, 4.4% active; O75164; AlphaScreen JMJD2A-Tudor / H3K4me3 peptide binding; Potency, µM (series often up to 114 µM), inactives show at the highest dose activity change, negative = inhibition, most hits filed as inhibitors; note: % is set by controls: 0 for no effect and ±100 for the full control effect; nearly all actives have a fitted effect of over 50% in size
BAZ2B block: inhibitors of human BAZ2B bromodomain. AlphaScreen BAZ2B-H3K14Ac peptide displacement. Potency, µM (highest dose often 114 µM), inactives show at the highest dose activity change, negative = inhibition, actives largely listed as inhibitors. 360,000 tested, 4.4% active; note: % is set by controls: 0 for no effect and ±100 for the full control effect; nearly all actives have a fitted effect of over 60% in size
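In this displacement format the biotinylated H3(5-23) peptide acetylated at Lys14 serves as ligand at 50 nM, with BAZ2B at 50 nM in PBS pH 7.4 containing 0.01% Tween-20. Donor and acceptor beads are 10 ug/mL final.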
G9a inh: inhibitors of human histone lysine methyltransferase G9a. Q96KQ7. G9a H3K9 monomethylation, AlphaScreen, 2 h. Potency, µM (series often up to 102 µM), for inactives: top-dose activity, negative = inhibition, hits mostly inhibitors. 350,000 tested, 8.8% active. AID 504332; note: % is set by controls: 0 for no effect and ±100 for the full control effect; nearly all actives have a fitted effect of over 75% in size
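AlphaScreen detection with an anti-monomethyl H3K9 antibody quantified product after a 2 h room-temperature reaction containing 500 nM biotinylated H3K9 peptide, 20 µM SAM and 20 nM enzyme, which had been preincubated 15 min with compound.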
HP1b binding inh: blocks HP1-beta chromodomain binding to methylated histone tails; P83916; AlphaScreen HP1-beta / biotin-H3K9me3 peptide binding; Potency, µM (highest dose often 114 µM), without a hit: at the top dose activity change, negative = inhibition, hits mostly inhibitors; 390,000 tested, 0.56% active; AID 540317; note: nearly all actives have a fitted effect of over 70% in size
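AlphaScreen: HP1-beta (50 nM) preformed 30 min with biotin-H3(1-18)K9me3 peptide (50 nM) in PBS pH 7.4, 0.01% Tween-20. Compound added for 30 min at RT, then streptavidin donor/nickel chelate acceptor beads (10 ug/mL) for 30 min.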
Numbers without * were called inactive; ? = inconclusive; . = not tested or not shown; [ ] = another dose, or the depositor's remark. Calls come from the whole dose curve; as a rule, active = well fitted curve in the direction sought with a large enough effect; inconclusive = small, poorly fitted or top-dose-only effect, or another doubt; inactive = no such curve, though single readings can be large; an effect the other way counts as inactive or inconclusive. Potency is the fitted concentration of half-maximal effect.

SMILES	GLS inhibitor	JMJD2A Tudor inh	BAZ2B block	G9a inh	HP1b binding inh
Cc1ccc(C2CC(c3cccs3)=NN2C(=O)c2ccco2)o1 (stereo not drawn)	9%	?	?	35µM*	-5%
CCCC(c1nnnn1CC(=O)OCC)N(Cc1cc2c(C)cc(C)cc2[nH]c1=O)C1CCCC1 (stereo not drawn)	-7%	-23%	-38%	28µM*	26%
Nc1ncnc2nc(SCc3ccccc3)[nH]c12	7%	-11%	-2%	7%	43%
COc1cccc(CNCC(O)COc2ccc(C(=O)c3ccccc3)cc2)c1 (stereo not drawn)	9%	56µM*	50µM*	10µM*	?
CCOc1ccc(-c2nc(CCl)cs2)cc1OC	-3%	7%[57.1 µM]	?	45µM*	70%
COc1ccccc1/C=C\C=N\n1c(-c2ccc(Cl)cc2Cl)n[nH]c1=S	-13%	?	?	6.3µM*	?
O=C(O)CNS(=O)(=O)c1ccc2c3c(cccc13)C(=O)N2	-8%	28µM*	42%	.	4%
Cc1ccc(Sc2oc(/C=N/n3cnnc3)cc2Br)cc1	8.9µM*	-22%	0%	-34%	10%
Cc1ccc([C@H]2C[C@@H](O)[C@H](n3cc(C4CC4)nn3)CN2C(=O)c2cccs2)cc1	-2%	.	.	.	.
Cc1ccc(C)c(OCC(=O)Nc2c(C)n(C)n(-c3ccccc3)c2=O)c1	1%	-15%	1%	1%[12.7 µM]	24%
CSc1ccc(CCNC(=O)Cn2ncn3c(cc4ccccc43)c2=O)cc1	-5%	0%	-14%	1%[59 µM]	48%
COCc1cccc(-c2csc(C(C)(O)c3cccc(F)c3)n2)c1 (stereo not drawn)	0%	.	.	.	.
Cn1cc(SCC(N)=O)c2ccccc21	10%	-11%	1%	-32%[59 µM]	33%
Cc1ccc(-n2c([C@@H]3C[C@H]3c3ccccc3)n[nH]c2=S)cc1	0%	-22%	-33%	0.5µM*	27%
COc1ccccc1C1C=C(c2ccc(Cl)cc2)Nc2nc(N3C(=O)CCC3=O)nn21 (stereo not drawn)	1%	45µM*	.	?	17%
Cc1cc(C)cc(OCC(=O)Nc2nc(-c3ccccn3)cs2)c1	-6%	-23%	-6%	22µM*	-36%
COc1cc(C2c3c(oc4ccccc4c3=O)C(=O)N2c2nnc(C(C)C)s2)cc(OC)c1OC (stereo not drawn)	0%	-13%	-3%	5%[59 µM]	16%
CCC(CC)C(=O)NCCN1CCN(C(=O)C(CC)CC)CC1	2%	-7%	-3%[57.1 µM]	5.6µM*	28%
COc1ccc(-n2c(=S)[nH]c3cc(C(=O)NCCCN4CCOCC4)ccc3c2=O)c(OC)c1	-11%	?	-14%	?	47%
CCC(=O)NC1=C(Cl)C(=O)C(NC(=O)CC)=C(Cl)C1=O	?	4µM*	45µM*	0.25µM*	4µM*
CN(C)C(=O)CSc1nnc([C@H](Cc2ccccc2)NC(=O)OC(C)(C)C)o1	2%	-6%	0%	40µM*	-9%
COc1cc(CNc2ccc3c(c2)CCC3)cc(OC)c1O	44%	4µM*	40µM*	?	32µM*
CC1(C)C(=O)N(CC(=O)Nc2cccc(F)c2)c2ccc(S(=O)(=O)N3CCCCC3)cc21	-5%	-19%	-1%	10%[59 µM]	10%[57 µM]
CCC1=[N+](CC(=O)c2ccc(Br)cc2)CCn2c(C)ccc21	-17%	?	-38%	32µM*	25%
COc1ccc(S(=O)(=O)NNC(N)=S)cc1	5%	8.9µM*	.	16µM*	45%
SMILES	GLS inhibitor	JMJD2A Tudor inh	BAZ2B block	G9a inh	HP1b binding inh
COc1ccc(-n2c(=O)c3c(c4cc(OC)ccc4n3C)n(Cc3cccc(OC)c3)c2=O)cc1	-3%	20%	-2%	2%[59 µM]	54%
CCOC(=O)CCCCC(=O)c1[nH]c(=O)[nH]c1CSCCO	-1%	79µM*	13µM*	?	-30%
CCCCCCCC/C=C\CCCCCCCC(=O)O	-11%	89µM*	-23%	28%[59 µM]	86%
Cc1cc(C)n(CC(O)Cn2c(C)c(C)c3ccccc32)n1 (stereo not drawn)	15%	3.5µM*	35µM*	13µM*	?
O=[N+]([O-])c1cc([N+](=O)[O-])c(Oc2cncc(Cl)c2)cc1NC1CCCCCCC1	8%	?	?	?	?
N=C1/C(=C\c2ccc(-c3cccc(C(=O)O)c3)o2)C(=O)N=C2SC=C(c3ccccc3)N12	1%	-21%[11.4 µM]	22µM*	11µM*	?
Cc1ccc(C)c(S(=O)(=O)NCc2ccc(C(=O)N3CCN(c4ccccc4)CC3)cc2)c1	4%	-35%	-28%	-6%	-13%
CN(C)S(=O)(=O)c1cccc(NC(=O)Cn2cc(C(F)(F)F)cc(Cl)c2=O)c1	0%	0%	.	7%	46%
Cc1ccc(-c2nn(-c3ccccc3)cc2C=O)o1	-3%	-35%	-12%	40µM*	-7%
Brc1ccccc1OCCCCCN1CCCC1	.	.	-4%	4%[0.0925 µM]	.
O=[N+]([O-])c1cc(-c2csc(NCCc3nc4cc(C(F)(F)F)ccc4n3CCCO)n2)ccc1Cl	-7%	45µM*	.	.	2%
Clc1ccc(-c2ncc3ccccn23)cc1	5%	-15%	?	3%	17%
CNC[C@H](O)[C@H](O)[C@H](O)[C@H](O)CO	.	.	.	19%[21.5 µM]	.
Cc1c(NC(=O)COc2cccc(Cl)c2Cl)c(=O)n(-c2ccccc2)n1C	3%	-4%	16%	23%[2.33 µM]	12%
COc1cc(NC(C)CCCN)c2ncccc2c1 (stereo not drawn)	29%	?	56µM*	13µM*	-6%
Cc1c(Cl)c(-c2n[nH]c(=S)n2-c2ccc(F)cc2)nn1C	14%	45µM*	-5%	?	27%
Cc1ccc(S(=O)(=O)c2nnn3c2nc(N2CCN(c4ccc(F)cc4)CC2)c2cc(Cl)ccc23)cc1C	1%	-6%	1%	8%[59 µM]	25%
O=C(CC(C(=O)O)c1cccc(Cl)c1Cl)c1ccccc1 (stereo not drawn)	-13%	-15%	3%	-7%	13%
CCOC(=O)C1=C(N)Oc2ccc(Br)cc2C1C(C#N)C(=O)OCC (stereo not drawn)	.	.	.	20%[59 µM]	.
COc1ccc(C)c2sc(N(CCN(C)C)C(=O)c3ccc4ccccc4c3)nc12	9%	?	?	50µM*	-16%
COc1ccc(Cl)c2sc(N(CCN(C)C)C(=O)C3=COCCO3)nc12	6%	-17%	.	.	12%
CCn1c(SCC(=O)c2ccc(OC)cc2)nnc1C1CC1	1%	100µM*	0%	15%[12.7 µM]	-3%
O=C(NCCNCc1ccc(F)cc1)c1ccco1	-4%	3.5µM*	50µM*	7.9µM*	?
Cc1cc(C)cc(NC(=O)C(Cc2ccccc2)NS(=O)(=O)c2ccc3c(c2)CCC(=O)N3)c1 (stereo not drawn)	0%	-7%	-17%	3%[59 µM]	36%
O=C(NCCCn1ccnc1)c1cccc(S(=O)(=O)Nc2ccc(F)cc2)c1	8%	-28%	-1%	-5%	20%
CN1CCN(C(=O)c2ccc(-c3cnc4cccnn34)cc2)CC1	3%	.	.	.	.
